Measured values published in PubChem BioAssay (Tox21).
Results filed as inconclusive are left out. Unmarked numbers belong to inactive results. Activity calls are given as the source filed them. Calls follow the shape of the dose curve; as a rule, active = well fitted activation curve with a large enough effect in the signal ratio in the repeat runs (not every such curve was filed as active); inconclusive = weak or mixed curves, or effect the other way; inactive = flat fitted curve, though single readings scatter; the % refers to the signal ratio.

target: Estrogen receptor beta (Homo sapiens) (UniProt Q92731); experiment: qHTS assay to identify small molecule agonists of the estrogen receptor beta (ER-beta) signaling pathway (AID 1259377); conditions: ER-beta-UAS-bla HEK293T, beta-lactamase FRET ratio, 16 h; series mostly up to 92.4 µM
Sequence (Q92731 whole entry, looked up): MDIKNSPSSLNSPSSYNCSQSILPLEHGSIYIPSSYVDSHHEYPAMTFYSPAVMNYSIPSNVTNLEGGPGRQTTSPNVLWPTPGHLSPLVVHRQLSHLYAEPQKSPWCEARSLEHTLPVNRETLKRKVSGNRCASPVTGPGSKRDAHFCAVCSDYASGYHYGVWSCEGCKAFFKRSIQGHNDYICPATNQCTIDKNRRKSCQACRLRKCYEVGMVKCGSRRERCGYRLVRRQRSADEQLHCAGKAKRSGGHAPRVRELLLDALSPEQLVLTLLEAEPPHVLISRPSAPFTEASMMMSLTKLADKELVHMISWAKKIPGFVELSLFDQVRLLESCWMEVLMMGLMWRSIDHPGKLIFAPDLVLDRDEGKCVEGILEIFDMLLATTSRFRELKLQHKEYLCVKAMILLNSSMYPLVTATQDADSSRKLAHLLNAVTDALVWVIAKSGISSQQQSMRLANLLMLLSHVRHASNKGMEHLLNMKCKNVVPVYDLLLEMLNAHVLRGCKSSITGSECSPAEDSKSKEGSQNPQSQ
Source text: U.S. Tox21 Program National Center for Advancing Translational Sciences [NCATS] NIH Chemical Genomics Center [NCGC] U.S. Environmental Protection Agency [EPA] National Institutes of Environmental Health Sciences [NIEHS] National Toxicology Program [NTP] U.S. Food and Drug Administration [FDA] Tox21 Assay Overview: Estrogen receptor (ER), a nuclear hormone receptor, plays an important role in development, metabolic homeostasis and reproduction. Two subtypes of ER, ER-alpha and ER-beta, have similar expression patterns with some uniqueness in both types. Endocrine disrupting chemicals (EDCs) and their interactions with steroid hormone receptors like ER causes disruption of normal endocrine function. To identify the compounds that activate ER signaling, an ER beta-UAS-bla GripTite cell line (Life technologies, Madison, WI, USA) containing a beta-lactamase reporter gene under the control of an Upstream Activator Sequence (UAS) was used to screen Tox21 10K compound library.
Tox21 Assay Protocol Summary: ER-beta-UAS-bla HEK293T cells were dispensed at 2,000 cells/5 uL of assay medium containing 2% charcoal stripped FBS per well into black wall/clear-bottom 1536-well plates using a Multidrop Combi (ThermoFisher Scientific, Waltham, MA) dispenser. After the assay plates were incubated at a 37C and 5% CO2 for 6 hr, 23 nL of compounds dissolved in DMSO, positive controls or DMSO only was transferred to the assay plate by a Pintool station (Kalypsys, San Diego, CA). The plates were incubated at 37C and 5% CO2 for 16 hr. Then 1 uL of LiveBLAzerTM B/G FRET substrate was added using a BioRAPTR FRD (Flying Reagent Dispenser, Aurora Discovery, San Diego, CA). After the plates were incubated at room temperature for 2 hours, fluorescence intensity was measured by an Envision plate reader (PerkinElmer, Shelton, CT).
% is scaled to controls: 0 for no effect and ±100 for the full control effect.

Compound | outcome | activation
COP(=S)(OC)Oc1c(Cl)cc(C)cc1Cl | inactive | –
N#CC(O)c1ccccc1 (stereo not given) | inactive | –
CNC(=O)Oc1ccccc1C1OCCO1 | inactive | –
O=NN1CCCCC1 | inactive | –
Fc1ccc(C2(Cn3cncn3)OC2c2ccccc2Cl)cc1 (stereo not given) | inactive | –
Nc1n[nH]c(N)n1 | inactive | –
C[C@]12CC[C@H]3[C@@H](CC=C4C[C@@H](O)CC[C@@]43C)[C@@H]1CC[C@@H]2O | inactive | –
CNC(=O)O/N=C(\C)SC | inactive | –
OCCBr | inactive | –
CCN(CC)CCOC(=O)C(C)(c1ccccc1)c1ccccc1 | inactive | –
O=C(N[C@H]1CN2CCC1CC2)c1cc2ccoc2cn1 | inactive | –
[As]#[In] | inactive | –
N#CC(Cl)(Cl)Cl | inactive | –
COc1cccc(C(=O)NN(C(=O)c2cc(C)cc(C)c2)C(C)(C)C)c1C | inactive | –
Cc1ncsc1CCCl | inactive | –
C1CCC(C2CCCCC2)CC1 | inactive | –
CCC(C)(C)c1cc(-n2nc3ccccc3n2)c(O)c(C(C)(C)CC)c1 | inactive | –
CC(C(O)c1ccccc1)N(C)C/C=C/c1ccccc1 (stereo not given) | inactive | –
CCOP(=O)(N=C1SCCS1)OCC | inactive | –
CCC1(c2ccccc2)C(=O)NC(=O)NC1=O | inactive | –

Compound | outcome | activation
Nc1ccccc1Cl | inactive | –
CN1C[C@@H](NS(=O)(=O)N(C)C)C[C@@H]2c3cccc4c3c(cn4C)C[C@H]21 | inactive | –
CCOc1nc(C(Cl)(Cl)Cl)ns1 | inactive | –
CN1CCC(N(Cc2ccccc2)c2ccccc2)CC1 | inactive | –
CCOC(=O)CP(=O)(OCC)OCC | inactive | –
CCCSC(=O)Cl | inactive | –
COC(=O)c1ccccc1S(=O)(=O)NC(=O)Nc1nc(C)cc(C)n1 | inactive | –
C=CC1CC=CCC1 (stereo not given) | inactive | –
O=CNC(N1CCN(C(NC=O)C(Cl)(Cl)Cl)CC1)C(Cl)(Cl)Cl (stereo not given) | inactive | –
ClC(Br)Br | inactive | –
CCOC(=O)C(c1c(O)c2ccccc2oc1=O)c1c(O)c2ccccc2oc1=O | inactive | –
CC(C)CC#N | inactive | –
CCCCc1ccc(O)cc1 | inactive | –
COC(=O)C(C)Oc1ccc(Oc2ccc(Cl)cc2Cl)cc1 (stereo not given) | inactive | –
CCOC(=O)C1(c2ccccc2)CCN(CCc2ccc(N)cc2)CC1 | inactive | –
CN(N=O)C(N)=O | inactive | –
CC1(C)CON(Cc2ccccc2Cl)C1=O | inactive | –
CC1=C(C(=O)O)N2C(=O)[C@@H](N)[C@H]2SC1 | – | 1.69% [at 19 µM]
CCOP(=S)(OCC)Oc1cc(-c2ccccc2)on1 | inactive | –
CCN(CC)c1nc(C)cc(OP(=S)(OC)OC)n1 | inactive | –
